Reference: PubChem BioAssay AID463173 (ICCB-Longwood Screening Facility, Harvard Medical School, 2010)
Out of some 52,000 compounds screened, about 1,700 (3.3%) were called active. The full list was thinned out, with actives kept by preference. Values without a mark were called inactive. No stated cut-off is given here; in the data, active means survival mostly below about 52% (no sharp cut-off); inactive means mostly above about 56%.

What follows are compounds tested on Wild type (assay: S. aureus survival, RN4220 and DeltatarO strains – OD600, teichoic acid synthesis inhibitors, primary screen (AID 463173)). Conditions: S. aureus RN4220 wild type/DeltatarO growth, OD600, 18 h, hits give low values, screened at 18.75 µg/mL (by protocol).

Structure (SMILES)	survival
Cc1cccc(-c2noc(CN(C(C)C)S(=O)(=O)c3ccc(Br)cc3)n2)c1	72%
COC(=O)c1c(NC(=O)COc2cccc(C(F)(F)F)c2)sc2c1CCCC2	72%
COc1ccc(-c2nc(CSCC(=O)NCCc3ccccc3)c(C)o2)cc1	95%
CCOC(=O)c1cnc2c(OC)cccc2c1Nc1cccc(O)c1	73%
CCSc1nc2sc3c(c2c(=O)n1-c1ccc(C)cc1)CCCC3	0% (active)
Cc1ccc(-c2nn(-c3ccc(F)cc3F)c3c2cnc2ccc(F)cc23)cc1	65%
COC(=O)c1ccc(NC(=O)C(=O)NCC(c2cccnc2)N2CCc3ccccc32)cc1 (configuration not stated)	47%
COc1cccc2cc(C(=O)Nc3ccc(CC(=O)O)cc3)c(=O)oc12	73%
Fc1ccc(Br)cc1C1C=C(c2ccc(Br)cc2)Nc2nnnn21 (configuration not stated)	81%
O=C(Nc1cccc(Cl)c1)C1CCCN(c2ncnc3c2nc2n3CCCCC2)C1 (configuration not stated)	36%
O=C(CN1CCCN(Cc2ccccc2Cl)S1(=O)=O)NCc1ccccc1	78%
Cc1cccc(NC(=O)C(=O)NCCc2csc(-c3ccc(F)cc3)n2)c1C	75%
Cc1cccc(Cn2c(CNC(=O)c3ccccc3)nc3ccccc32)c1	84%
Cc1ccc(-c2[nH]c3ccccc3c2SCCNC(=O)c2ccc(S(=O)(=O)N3CCOCC3)cc2)cc1	81%
COc1ccc(OCc2nc3ccccc3n2Cc2ccc(C(C)(C)C)cc2)cc1	0% (active)
Cc1cc(C)cc(Nc2nc3cc(Cl)c(Cl)cc3nc2-n2nc(C)cc2C)c1	81%
COc1ccc(C2C=C(c3ccccc3)Nc3nc(NS(=O)(=O)c4ccccc4)nn32)cc1 (configuration not stated)	29%
CCc1ccc(C(=O)c2cn(CC(=O)Nc3ccc(OC)c(Cl)c3)c3nc(C)ccc3c2=O)cc1	119%
CCSc1nc2c(c(=O)[nH]c(=O)n2C)n1CC(O)COc1ccc(Cl)cc1 (configuration not stated)	161%

Structure (SMILES)	survival
CCOC(=O)c1ccc(NC(=O)CSc2cn(CC(=O)N3CCCC3)c3ccccc23)cc1	89%
O=C(OCc1cc(=O)n2nc(C3CC3)sc2n1)c1cccc(NC(=O)c2ccccc2Cl)c1	57%
CC(C)(C)n1cnc2cc(NCc3ccccc3Cl)ccc21	8% (active)
Cc1nn(-c2ccc(F)cc2)c(-n2cccc2)c1C(=O)NCCCN1CCN(c2cccc(Cl)c2)CC1	110%
Cc1ccccc1Nc1c(-c2ccc(O)cc2)nc2c(C)cccn12	68%
COc1ccc(-c2nc3ccccc3n2Cc2ccc(Cl)cc2)cc1	4% (active)
Cc1ccccc1CN1c2ccccc2-c2nc(SCC(=O)NCc3ccccc3)ncc2S1(=O)=O	-3% (active)
CCOC(=O)c1cc(C)n(CC2CCC(C(=O)Nc3cccc(C(C)=O)c3)CC2)c1C (configuration not stated)	79%
CCOC(=O)c1ccc(NC(=O)c2cnc3c(-c4ccc(F)cc4)c(C)nn3c2C)cc1	120%
Cc1ccc(C(=O)c2oc3ccccc3c2NC(=O)c2nc(S(C)(=O)=O)ncc2Cl)cc1F	83%
O=c1cc(-c2ccc(F)cc2)nc(SCc2nc(-c3ccc(Cl)cc3)no2)[nH]1	88%
O=C(Nc1ccc(F)c(F)c1)C1CCCN1S(=O)(=O)c1cccc2nsnc12 (configuration not stated)	77%
CCc1ccc(C2=C(C)C(N3CCC(C(=O)NCc4ccc(C)o4)CC3)=NS2(=O)=O)cc1	63%
COc1cc(OC)c(NC(=O)Cn2cnc3nc4c(cc3c2=O)CCCC4)cc1Cl	-6% (active)
COc1cc(-c2nc(-c3ccccc3)c(-c3ccc(Br)cc3)[nH]2)cc(OC)c1O	5% (active)
COC(=O)c1ccc(NC(=O)CN2C(=O)c3cccc4cccc2c34)cc1	85%
CCc1nnc(SCc2c(F)cccc2Cl)c2cc3sccc3n12	88%
CCOc1ccc(C(=O)c2cn(Cc3ccccc3OC)c3cc4c(cc3c2=O)OCCO4)cc1	80%
COc1ccc(C(=O)NCC(c2ccco2)S(=O)(=O)c2ccc(F)cc2)cc1 (configuration not stated)	74%

Structure (SMILES)	survival
CCCn1cc(S(=O)(=O)c2ccc(OC)cc2)c(=O)c2cc(F)c(N3CCCC(C)C3)cc21 (configuration not stated)	71%
CCc1c(CN2CCN(c3ccc(F)cc3)CC2)csc1C	75%
COc1ccc(N2CC(NC(=O)c3ccc(S(=O)(=O)N4CCCC4)cc3)CC2=O)cc1 (configuration not stated)	118%
COc1ccc2nc(SCC(O)c3cccc(Br)c3)[nH]c2c1 (configuration not stated)	84%
Clc1cccc(N2CCN(c3nc4ccccc4n4cnnc34)CC2)c1	70%
CC(C)(C)C(=O)N1CCCC(c2nc3c(nnn3Cc3ccc(C(C)(C)C)cc3)c(=O)[nH]2)C1 (configuration not stated)	50% (active)
c1ccc(N2CCN(c3ncnc4c3nc3n4CCCCC3)CC2)cc1	72%
CCOc1ccc(-n2c(SCC(=O)N3CCOCC3)nc3c([nH]c4ccccc43)c2=O)cc1	-3% (active)
COc1cc(OC)c(NC(=O)c2c(C)oc3ncn(C)c(=O)c23)cc1Cl	88%
CC(Oc1ccc(F)cc1)C(=O)Nc1nc(-c2ccc(F)cc2)ns1 (configuration not stated)	-1% (active)
CCc1ccccc1NC(=O)CN1C(=O)CCSc2ccc(S(=O)(=O)N3CCCC3)cc21	124%
Cc1ccc(Cc2c(C)nc3nc(SCC(=O)NCCC(C)C)nn3c2C)cc1	64%
O=C(Cc1ccc(F)cc1)NCCc1csc(-c2cccc(F)c2)n1	69%
COc1ccccc1N1CCN(c2cc(C)nc3nc(-c4ccc(Cl)cc4)nn23)CC1	78%
Cc1ccc(C(=O)Nc2c(C)nc3ccccn3c2=O)cc1C	69%
Cc1ccc2c(c1)N(C(=O)Nc1cccc(C)c1C)CCO2	89%
O=C(c1cnc2c(c1)COc1ccc(Cl)cc1-2)c1ccccc1O	131%
COc1ccc(NC(=O)CSc2ccc(-c3cccs3)nn2)cc1	89%
FC(F)(F)c1cccc(Nc2nc3nonc3nc2Nc2ccc(Cl)cc2)c1	-3% (active)
